Laboratory results: PubChem BioAssay AID652190 (Johns Hopkins Ion Channel Center, 2013)

target: Inward rectifier potassium channel 2 (Mus musculus) (UniProt P35561); test: Kir2.1 channel inhibition, specificity check, SAR follow-up, selectivity assay for TASK1 inhibitor project, cell-based, FluxOR thallium flux, HEK293, CRC (AID 652190); settings: Kir2.1-expressing cells; series mostly up to 30 µM; fluorescence ratio, lower = inhibition: at the top concentration
Sequence (P35561 whole entry, looked up): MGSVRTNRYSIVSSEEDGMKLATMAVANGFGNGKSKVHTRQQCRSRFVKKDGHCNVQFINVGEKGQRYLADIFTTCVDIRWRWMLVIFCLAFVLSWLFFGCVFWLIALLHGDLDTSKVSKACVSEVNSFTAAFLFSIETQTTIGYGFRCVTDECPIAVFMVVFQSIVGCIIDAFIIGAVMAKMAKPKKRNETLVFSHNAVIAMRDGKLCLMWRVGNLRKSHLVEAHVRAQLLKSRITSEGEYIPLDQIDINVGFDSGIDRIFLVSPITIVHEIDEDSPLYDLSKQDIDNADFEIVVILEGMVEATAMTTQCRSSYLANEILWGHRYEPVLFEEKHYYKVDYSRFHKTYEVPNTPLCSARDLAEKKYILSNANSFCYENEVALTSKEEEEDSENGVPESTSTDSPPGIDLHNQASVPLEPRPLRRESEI

Fluorescence ratio, lower = inhibition, inactive:
CCCC(=O)C1CCN(c2ncnc3c2CN(C(=O)c2ccc(-c4ccccc4)cc2)CC3)CC1 1.51
Cc1cccc(C(=O)Nc2cccc(NC(=O)c3cccc(F)c3)c2)c1 1.4
COc1ccccc1C(=O)Nc1cccc(NC(=O)c2cccc3ccccc23)c1 1.82
COc1ccccc1C(=O)Nc1cc(NC(=O)c2cccc(C)c2)ccc1F 1.34
COc1cnccc1C(=O)Nc1cccc(NC(=O)c2cccc(C)c2)c1 1.23
COc1c(F)cccc1C(=O)Nc1cccc(NC(=O)c2cccc(C)c2)c1 1.33
CC(C)c1ccccc1C(=O)Nc1cccc(NC(=O)c2ccccc2OC(F)(F)F)c1 1.83
COc1ccc(CC(=O)NCc2ccccc2-c2ccccc2C(=O)NCc2ccc(F)cc2F)cc1 1.35
CC(C)Oc1ccccc1C(=O)Nc1cccc(NC(=O)c2ccccc2OC(F)(F)F)c1 1.86
COc1ccccc1C(=O)Nc1cc(NC(=O)c2ccccc2C(C)C)ccc1F 1.84
COc1ccc(F)cc1C(=O)Nc1cccc(NC(=O)c2cccc(C)c2)c1 1.44
